# HT1080 IDH1KD tx: HT-1080 IDH1 knockdown cell toxicity (counter line); HT-1080 IDH1 knockdown viability, ATP luminescence, 48 h; Potency, µM (doses to about 46.1 µM), inactives show at the highest dose activity, negative = toxicity, most hits filed as cytotoxic; actives 2% (n = 360,000);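 further: potency means the concentration at half of the fitted maximal effect; 0% = DMSO wells and -100% = cell-free medium wells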
#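 IDH1KD HT-1080 cells, 750/well, RPMI + 5% FBS; compound pinned after 2 h settling; 48 h, 37 °C; CellTiter-Glo luminescence; % activity normalised to DMSO and no-cell wells; curves fitted, classed by r2 and efficacy.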
# DT40 TDP1 CPT: growth inhibition of DT40 Tdp1-/-;hTDP1 cells with camptothecin (screen for TDP1 inhibitors). chicken DT40 Tdp1-/-;hTDP1 cells + 20 nM CPT, ATP luminescence, 48 h. Potency, µM (series often up to 46.2 µM), without a hit: at the top dose activity change, negative = growth inhibition, most hits filed as inhibitors. actives 12% (n = 420,000). AID 686979; further: potency means the concentration at half of the fitted maximal effect; nearly all actives have a fitted effect of over 55% in size
#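 Chicken DT40 Tdp1-/- cells complemented with human TDP1, 400 cells/well, exposed to compounds plus 20 nM camptothecin for at least 48 h at 37 C; viability read as ATP content by CellTiter-Glo luminescence.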
# TDP1 cell noCPT: qHTS for Inhibitors of human tyrosyl-DNA phosphodiesterase 1 (TDP1): qHTS in cells in absence of CPT | DT40 Tdp1-/- hTDP1 cells, no CPT, ATP luminescence, 48 h | Potency, µM (highest dose often 46.2 µM), for the others: at the highest dose activity change, negative = growth inhibition, actives largely listed as inhibitors | actives 15% (n = 420,000); further: potency means the concentration at half of the fitted maximal effect; nearly all actives have a fitted effect of over 55% in size
#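 Seeded 400 DT40-hTDP1 cells/well (vehicle DMSO, no 20 nM CPT); pinned compounds; ≥48 hr at 37 °C; CellTiter-Glo luminescence as viability measure.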
# IL1B secr inh: inhibitors of inflammasome signaling (IL-1 beta secretion) | THP-1 LPS/ATP IL-1B secretion, AlphaLISA, 16 h; stronger effect = lower value | actives 4.7% (n = 360,000) | AID 743279 | activity change, % at 57.5 µM; in the data active means activity change below about -50%; inconclusive means mostly about -30% to -49%
#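 Secreted IL-1B measured by AlphaLISA bead assay after 16 h compound exposure of THP-1 cells; compounds (final up to 57.5 uM) added 1 h before LPS (250 ng/mL) and ATP (1.25 mM) stimulation; lower signal means less secretion.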
# HT1080NT lethal: kills 2HG-producing HT-1080-NT fibrosarcoma cells; AID 686970; actives 1.6% (n = 360,000); Potency, µM (titrated, usually from 46.1 µM), inactives show at the top dose activity, negative = less viability, usual class: cytotoxic; HT-1080-NT fibrosarcoma viability, CellTiter-Glo ATP luminescence, 48 h;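 further: NT is the 2HG producing partner of a matched IDH1 knockdown line; potency means the concentration at half of the fitted maximal effect; 0% = DMSO-treated cells and -100% = media-only wells without cells; nearly all actives have a fitted effect of over 55% in size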
#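 Toxicity toward the 2HG-producing NT line was scored as %Activity, normalised to DMSO and no-cell wells, from CellTiter-Glo luminescence after 48 hours' treatment.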
# An asterisk follows results filed as active; u = inconclusive; x = no result given; [ ] = remark or other dose. Compounds with a hit are over-represented: about 19% of the library has one in this group of screens. Unless noted, the call rests on the fitted dose curve; in most records, active means well fitted curve in the direction sought with a large enough effect; inconclusive means small, poorly fitted or top-dose-only effect, or another doubt; inactive means no such curve, though single readings can be large; an effect the other way counts as inactive or inconclusive. Unless noted, on the % scale 0 is the no-effect control and ±100 the full control effect.
SMILES,HT1080 IDH1KD tx,DT40 TDP1 CPT,TDP1 cell noCPT,IL1B secr inh,HT1080NT lethal
COc1cccc(-n2c(SC)nnc2C2CCN(Cc3nc4ccccc4s3)CC2)c1,x,3%[9.04 µM],u,x,x
CC(=O)c1ccc(N2C(=O)CC(N3CCN(S(=O)(=O)c4ccc(C)c(C)c4)CC3)C2=O)cc1 (configuration not stated),0%,-13%,3%,14,-1%
COc1ccc(S(=O)(=O)N(C)c2nc3ccccc3n3c(CC(C)C)nnc23)cc1,-2%,26µM*,21µM*,21,-26%
O=C(O)c1cccc(Nc2nc3ccccc3nc2NS(=O)(=O)c2ccccc2)c1,-1%,-20%,-1%,20,1%
CCOc1nc(NCCO)nc(Nc2cc(Cl)ccc2OC)n1,-2%,u,u,0,1%
COc1cc2nc(C)sc2cc1SC,8%,u,u,4,4%
COc1ccc(N2CCN(C(=O)C3CCCN(S(=O)(=O)c4ccc(C)cc4)C3)CC2)cc1 (configuration not stated),7%,9.2µM*,9.2µM*,-2,2%
O=C(O)c1ccc(S(=O)(=O)NC2CCCCCC2)cc1,4%,6%,-1%,-20,0%
Cc1cccc(C(=O)Nc2c3c(nn2-c2ccc(Cl)cc2)CS(=O)(=O)C3)c1,x,-19%,-26%,x,x
Nc1nc2ccc([N+](=O)[O-])cc2[nH]1,4%,-11%,-25%,-21,8%
CCc1nc2ccc(C(=O)NCCC(C)C)cn2c1N(C)Cc1ccc(OC)cc1,u,u,16µM*,-15,u
CCCCOC(=O)c1cccc(NC(=O)/C=C/c2ccccc2Cl)c1,x,u,21µM*,x,x
CN1CCN(c2ccc(Cl)cc2NC(=O)c2ccc(S(=O)(=O)N3CCCCCC3)cc2)CC1,-10%,u,16µM*,0,-1%
COc1ccc(NC(=O)c2cc(C3CCCCN3C(=O)c3cc(F)ccc3C)on2)c(C)c1 (configuration not stated),-11%,12µM*,8.2µM*,27,0%
COc1ccc(NC(=O)N2CCC(CN3CCCC3)CC2)c(OC)c1,x,0%,3%,x,x
Cc1ccc(-n2c(SCC(=O)Nc3ccc(N4CCOCC4)cc3)nc3ccccc3c2=O)cc1,-3%,-26%,u,23,-7%
Cc1ccc(C)c(S(=O)(=O)N2CCCOC2CNC(=O)C(=O)NCc2ccccc2)c1 (configuration not stated),-21%,u,u,4,-10%
COc1ccc(C2CN=NC23CCCc2ccccc2C3=O)cc1 (configuration not stated),u,u,23µM*,7,u
Cc1ccc(Sc2ncccc2C(N)=O)cc1,-4%,-7%,-28%,-1,-5%
CCOC(=O)c1cnc2c(Cl)c(Cl)ccc2c1Nc1ccc(N(C)C)cc1,x,-17%,u,x,x
CN(C)c1ccc(N=Nc2ccccc2C(=O)O)cc1,x,u,-25%,x,x
Cn1cc(CN2CCOc3ccc(C(O)C4CCCCC4)cc3C2)cn1 (configuration not stated),x,u,12µM*,x,x
O=C(Cc1ccc(Cl)cc1)Nc1ccc(-c2cc3ccccc3oc2=O)c(Cl)c1,6.5µM*,5.2µM*,2.9µM*,23,6.5µM*
CCC(Cc1ccccc1)NC(=O)c1ccc2nc(N3CCOCC3)sc2c1 (configuration not stated),-3%,15µM*,13µM*,-11,-1%
O=C1CCN(Cc2ccccc2)C=C1c1ccc(C(F)(F)F)cc1,-16%,u,u,16,-3%
COC(=O)c1c(NC(=O)c2ccccc2C(=O)O)sc2c1CCC2,-15%,-12%,-8%,5,-18%

# Assay outcomes (PubChem)
